Source: PubChem
GalR3 antag: antagonists of human GalR3; HEK293 GalR3-CNG cAMP membrane potential fluorescence; galR3 body fused to GalR1 C-terminus; inhibition, % at 3 µM; O60755; actives 0.44% (n = 360,000);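 active = inhibition above the screen-wide average plus 3 SD, cut at about 13% in these data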;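 also: forskolin and galanin both at EC90 stimulate the cells; cAMP rise reported by CNG channel membrane potential dye signal; 0% = forskolin plus galanin with DMSO and 100% = forskolin alone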
NCOA1 inh: human NCOA1 inhibition. HEK293 GAL4-SRC1 luciferase reporter, luminescence. inhibition, % at 3.6 µM. actives 0.12% (n = 360,000). AID 588354;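 active = inhibition above the campaign mean plus 3 SD, with each screening campaign given its own cutoff, cut at about 60% in these data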;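 also: 0% = DMSO treated cells and 100% = gossypol at 36 µM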
Target sequence (Q15788 whole entry, looked up, the tested form may be a part): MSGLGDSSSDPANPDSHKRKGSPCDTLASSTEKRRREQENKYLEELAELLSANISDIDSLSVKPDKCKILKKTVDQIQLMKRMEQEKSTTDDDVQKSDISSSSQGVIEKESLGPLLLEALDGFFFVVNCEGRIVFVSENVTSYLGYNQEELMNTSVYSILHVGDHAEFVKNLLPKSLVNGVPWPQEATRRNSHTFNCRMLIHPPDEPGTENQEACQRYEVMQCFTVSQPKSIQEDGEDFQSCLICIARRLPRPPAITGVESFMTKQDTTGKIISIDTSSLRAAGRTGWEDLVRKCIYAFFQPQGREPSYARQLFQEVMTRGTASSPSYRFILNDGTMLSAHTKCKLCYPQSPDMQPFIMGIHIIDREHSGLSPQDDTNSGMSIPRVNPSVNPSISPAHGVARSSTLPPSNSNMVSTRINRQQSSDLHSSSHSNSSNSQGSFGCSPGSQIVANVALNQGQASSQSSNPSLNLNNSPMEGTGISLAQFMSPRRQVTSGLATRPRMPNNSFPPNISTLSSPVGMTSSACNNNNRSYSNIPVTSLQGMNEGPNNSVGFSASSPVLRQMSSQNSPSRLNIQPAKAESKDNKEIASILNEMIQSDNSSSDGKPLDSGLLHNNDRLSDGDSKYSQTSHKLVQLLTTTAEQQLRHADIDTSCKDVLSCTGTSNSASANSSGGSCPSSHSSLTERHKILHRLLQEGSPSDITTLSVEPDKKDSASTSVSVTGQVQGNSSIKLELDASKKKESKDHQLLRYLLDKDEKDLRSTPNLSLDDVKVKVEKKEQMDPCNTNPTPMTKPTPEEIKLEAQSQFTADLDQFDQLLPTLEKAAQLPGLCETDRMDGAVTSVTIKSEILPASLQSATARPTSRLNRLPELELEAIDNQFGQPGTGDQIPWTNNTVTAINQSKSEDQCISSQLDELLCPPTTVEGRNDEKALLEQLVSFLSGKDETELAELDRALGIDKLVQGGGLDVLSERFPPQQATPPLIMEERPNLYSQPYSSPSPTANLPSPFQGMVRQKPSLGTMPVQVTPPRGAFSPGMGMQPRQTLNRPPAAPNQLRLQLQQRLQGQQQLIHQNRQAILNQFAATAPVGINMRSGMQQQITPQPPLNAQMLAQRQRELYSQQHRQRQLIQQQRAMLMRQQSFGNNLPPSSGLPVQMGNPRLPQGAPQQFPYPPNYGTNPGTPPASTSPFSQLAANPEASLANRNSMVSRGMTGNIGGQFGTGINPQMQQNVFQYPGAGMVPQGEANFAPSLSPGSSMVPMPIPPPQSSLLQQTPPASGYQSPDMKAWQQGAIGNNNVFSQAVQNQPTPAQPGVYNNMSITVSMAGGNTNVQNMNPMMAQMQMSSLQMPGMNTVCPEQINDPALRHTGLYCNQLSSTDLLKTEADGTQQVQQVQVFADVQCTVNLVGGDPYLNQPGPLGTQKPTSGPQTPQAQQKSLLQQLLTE
NR2F2 inh: NR2F2 (human) inhibition, primary screen | actives 0.7% (n = 370,000) | HEK293T NGFI-A luciferase reporter, luminescence | P24468 | inhibition, % at 8.6 µM;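 active = inhibition above a per-plate cutoff, mean inhibition of test wells between control levels plus 3 SD, cut at about 38% in these data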;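 also: cells cotransfected with COUP-TFII expression vector driving the NGFI-A reporter; 0% = median of COUP-TF2 test wells and 100% = reporter-only cells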
SRC2 inh: inhibits human steroid receptor coactivator 2; actives 0.17% (n = 370,000); HEK293 GAL4-SRC2 luciferase reporter, luminescence; inhibition, % at 9 µM;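 active = inhibition above the mean inhibition of all tested compounds plus 3 SD, set per campaign, cut at about 52% in these data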;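 also: 0% = DMSO treated cells and 100% = cells given Gossypol at 36 µM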
LRH-1 inv ag: suppresses constitutive activity of human LRH-1; O00482; HEK293T StAR-luciferase reporter, LRH-1 transfected, 24 h; inhibition, % at 3.6 µM; actives 0.13% (n = 360,000); AID 602396;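 active = inhibition above the mean inhibition of all tested compounds plus 3 SD, cut at about 73% in these data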;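 also: 0% = DMSO wells and 100% = reporter-only cells lacking LRH-1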
NCOA3 inh: human NCOA3 inhibition; actives 0.17% (n = 360,000); inhibition, % at 3.6 µM; AID 588352; HEK293 GAL4-SRC3 luciferase reporter, luminescence; Q9Y6Q9;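 active = inhibition above a per-campaign cutoff, the mean of all compounds plus 3 SD, cut at about 60% in these data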;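 also: 0% = DMSO-treated cells and 100% = gossypol-treated cells at 36 µM; higher means less SRC3-driven luciferase light from the GAL4 reporter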
VP16 Luc counter: inhibits VP16 reporter, flagging COUP-TFII antagonist hits; shares compounds with NR2F2 inh; HEK293 Gal4-VP16 luciferase reporter, luminescence; inhibition, % at 8.5 µM; actives 25% (n = 2,500); in the data active = inhibition above about 13%
NR2F2 inh conf: COUP-TFII (NR2F2) inhibition, confirmation assay; actives 45% (n = 2,500); AID 687008; inhibition, % at 8.5 µM; shares compounds with NR2F2 inh; HEK293 NGFI-A luciferase reporter, luminescence;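 active = mean inhibition over three repeats above a set limit taken from the earlier primary screen, cut at about 38% in these data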;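 also: 100% = cells given the luciferase reporter alone without the COUP-TF2 vector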
* marks the source's active call; other numbers are inactive results; x = no result shown; ! = a repeat was not active. A selection: hits, their analogues and other compounds. The true share with any hit is near 1.1%.

SMILES	GalR3 antag	NCOA1 inh	NR2F2 inh	SRC2 inh	LRH-1 inv ag	NCOA3 inh	VP16 Luc counter	NR2F2 inh conf
Cc1[nH]nc(C(F)(F)F)c1N=NN1CCOCC1	-4	2	49*	30	24	14	13	46*
CC(=O)NC1C(=O)N(Cc2ccccc2)c2ccc(Br)cc21 (configuration not stated)	-4	-17	38*	10	10	24	1	13
COc1ccc(-n2c(C(C)n3nc(C)c([N+](=O)[O-])c3C)n[nH]c2=S)cc1 (configuration not stated)	-1	13	-2	-2	-4	12	x	x
COc1ccc(C2C3=C(CC(C)(C)CC3=O)Nc3cc4c(cc32)OCO4)cc1 (configuration not stated)	-3	5	6	-3	13	-11	x	x
O=C(NCc1cccs1)C1CCN(S(=O)(=O)c2ccc([N+](=O)[O-])cc2)CC1	x	x	-2	-19	x	x	x	x
CN(CCO)c1cccc2c1S(=O)(=O)N(Cc1cn(Cc3cccc(F)c3)nn1)Cc1ccccc1O2	x	x	-7	21	x	x	x	x
Cc1ccc(S(=O)(=O)NCC2CN(S(=O)(=O)c3ccc(C)cc3)c3ccccc3C(=O)N2c2ccc(F)cc2)cc1 (configuration not stated)	x	x	-4	x	x	x	x	x
Cc1ccc(C)c(-c2nc3cc(N)ccc3o2)c1	-2	-14	42*	55*	-17	-8	1	-18
Cc1cccc(C(=O)O/N=C(\N)c2ccccn2)c1	-8	-21	47*	48	-7	-44	-173	-111
CCc1nc2sc(C(C)=O)c(N)c2c2c1CCCC2	4	16	-12	21	9	15	x	x
Cc1cccc(N2CC(C(=O)Nc3cccc(S(=O)(=O)N4CCCCC4)c3)CC2=O)c1C (configuration not stated)	-6	-3	47*	20	-6	25	3	14
Cc1cccc(C(=O)N[C@@H]2CC[C@@]34CCCN3C(=O)CCC[C@H]4[C@H]2C)c1	x	x	-11	x	x	x	x	x
Cc1ccc(NS(=O)(=O)c2cccc(C(=O)NC3CCN(Cc4ccccc4)CC3)c2)c(C)c1	-9	-3	56*	32	23	-24	4	28
COc1cccc(CN2C(=O)C(C)N(C(=O)c3c(F)cccc3F)c3ccccc32)c1 (configuration not stated)	-11	8	50*	5	-6	22	8	19
O=C(c1ccc2c3c(cccc13)CC2)C1CCCN(Cc2ccncc2)C1 (configuration not stated)	0	12	53*	13	15	8	19*	30
CCOC(=O)c1cc2c(=O)n3cccc(C)c3nc2n(CC2CCCO2)c1=NC(C)=O (configuration not stated)	-7	8	73*!	5	10	-12	-5	-8
COc1ccc(-c2cn3c(C)c(C(=O)Nc4cccc(NC(C)=O)c4)sc3n2)cc1	-1	14	59*	4	-2	-32	-29	-5
Cc1ccc(-c2csc(N3CCN(CCCn4c(-c5ccncc5)nc5ccccc54)CC3)n2)cc1	3	-5	53*	0	-26	1	1	29
COC(=O)C1=C[C@@H]([C@@H](C)[C@H](OC)c2ccccc2Br)[C@@H]2OCCC[C@H]12	x	x	14	-12	x	x	x	x
COc1ccc(COC[C@H](C)N2C[C@@H](C)[C@H](CN(C)S(=O)(=O)c3ccc(F)cc3)OCCCC[C@H](C)Oc3ccc(NC(=O)Nc4ccccc4)cc3C2=O)cc1	x	x	-40	x	x	x	x	x
CC1CCCN(c2ncnc3c2cnn3-c2ccc(Cl)cc2)C1 (configuration not stated)	2	87*	100*	83*	92*	88*	90*	105*
COc1ccc(CCNC(=O)c2cc3ccccn3n2)cc1	x	x	-21	19	x	x	x	x
